Reference: PubChem BioAssay AID504408 (Broad Institute, 2011)
The whole screen tested about 300,000 compounds, of which about 5,200 (1.7%) were called active. Only a selection was taken, and actives are over-represented in it overall. Values without a mark were called inactive.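 How the source made its calls: active means mean replicate activation of at least 50% with a set share of replicates each reaching 50%; inconclusive means only one of those two conditions met; inactive means mean below 50% and too few replicates reaching it.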

Experiment: HSF-1 activators, primary screen, NIH3T3-HGL cells, MG132 stress, luminescence, single point (AID 504408);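 further: 0% = median of the neutral control wells and 100% = twice that signal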
Details: NIH3T3-HGL HSF-1 luciferase reporter, MG132, 8 h; at 9 µM; active compounds read high; 100% = twice DMSO control signal
For `CCN1C(=O)[C@@H]2[C@@H](c3ccc(-c4ccc(OC)cc4)c(OC)c3)N3CCC[C@@]3(C(=O)OC)[C@@H]2C1=O`, the activation was 14.7%.
With `C(=N\Nc1ccc2ccccc2n1)/c1ccc2c(c1)OCO2` the activation was -41.8%.
With `O=C(COC(=O)c1cnccn1)Nc1ccc(Cl)cc1C(F)(F)F` the activation was -12.3%.
With `CN(c1ccccc1)S(=O)(=O)c1ccc(Cl)c(C(=O)NCCc2c[nH]c3ccccc23)c1` the activation was -1.41%.
`N#CC(=C1SC=CS1)c1nc(-c2ccccc2)cs1` gave an activation of 44.5%.
For `CCOc1ccc(NC(=S)N2CCC(N(C)CC3CCCO3)CC2)cc1` (stereo not drawn), the activation was -6.15%.
Molecule `c1ccc(C[C@H]2CNCCN2CCC23CC4CC(CC(C4)C2)C3)cc1` has an activation of -13.4%.
In the case of `Cn1c(CN2CCOCC2)nc2cc(NC(=O)c3ccc(Cl)cc3)ccc21`, the activation is reported as 70% (active).
In the case of `Cc1noc(NS(=O)(=O)c2ccc(N/C=C/C(=O)c3ccccc3)cc2)c1C`, the activation is reported as -20.4%.
Work on `CC1(c2nnc(Cc3ccccc3)o2)CC(c2ccccc2F)=NO1` (stereo not drawn) yielded an activation of 4.53%.
Molecule `COC(=O)c1cc(NC(=O)Cc2ccccc2[N+](=O)[O-])ccc1Cl` has an activation of -11.7%.
`Cn1c(=O)c([N+](=O)[O-])c(Oc2ccccc2)c2ccccc21` gave an activation of 6.27%.
Molecule `C/C(=N\NC(=S)Nc1ccc(C)cc1)c1cc2ccccc2o1` has an activation of 7.68%.
In the case of `CSc1ccc(/C=N/NC(=O)c2cccc(Cl)c2)cc1`, the activation is reported as 80.3% (active).
Work on `Cc1ccc(C)c(-c2nnc(NC(=O)CS(=O)(=O)c3ccccc3)o2)c1` yielded an activation of -10.1%.
`O=C(NCCS(=O)(=O)NCc1ccc(Cl)cc1)c1ccccc1` showed an activation of 8.69%.
Work on `O=C1CCc2cc(S(=O)(=O)Nc3ccc(C(F)(F)F)cc3)cc3c2N1CC3` yielded an activation of 15.1%.
For `COc1ccccc1C(=O)Nc1cccc(C(=O)N2CCOCC2)c1`, the activation was 8.16%.
With `O=C(COC(=O)c1ccccc1Br)Nc1nnc(-c2ccccc2)o1` the activation was -10.6%.
With `COc1ccc2c(c1)O/C(=C\c1ccccc1O)C2=O` the activation was 61.8% (active).
For `CCOc1ccc(C(C)=O)cc1COC(=O)CN1C(=O)NC2(CCCC2)C1=O`, the activation was -13.7%.
In the case of `O=C(OCC1OC(Oc2ccc(O)cc2)C(O)C(O)C1O)c1ccccc1` (stereo not drawn), the activation is reported as -4.63%.
In the case of `Cc1ccc(O)c(NC(=O)c2cc(-c3ccco3)on2)c1`, the activation is reported as 113% (active).
`CCCCCN1CC(O)=C(c2nc(-c3ccc(Cl)cc3)cs2)C1=N` gave an activation of -2.24%.
Work on `O=C1NC(c2cccc(Cl)c2)Nc2ccccc21` (stereo not drawn) yielded an activation of 19.4%.
`O=C(OCc1nnc(-c2ccccc2)o1)c1cc(=O)[nH]c2ccccc12` showed an activation of -8.33%.
For `COc1ccc(NS(=O)(=O)c2ccc(NC(=S)NC(=O)/C=C/c3ccc(C)cc3)cc2)nn1`, the activation was -3.51%.
For `Cn1ccsc1=NC(=O)c1cc(S(=O)(=O)N2CCOCC2)ccc1Cl`, the activation was 0.095%.
`CCOC(=O)c1ccc(Nc2cc3ccccc3c(=O)[nH]2)cc1` showed an activation of -14.6%.
With `O=C(Cc1c(O)c2ccccc2[nH]c1=O)NCc1ccccc1` the activation was 55.5% (active).
Work on `Cn1c(=S)sc2ccc3ccccc3c21` yielded an activation of -1.53%.
For `O=C1C=C(c2ccc(Cl)cc2)C(=O)N1Nc1ccccc1`, the activation was 82% (active).
In the case of `O=C(NCCNc1ccccc1[N+](=O)[O-])c1ccccc1F`, the activation is reported as 55.9% (active).
For `CCOc1ccc(/C=C/C(=O)OCC(=O)c2ccccc2OC)cc1OC`, the activation was 1.42%.
With `Cn1cc([N+](=O)[O-])c(C(=O)Nc2cnn(Cc3ccc(F)cc3)c2)n1` the activation was 65.1% (active).
For `Cc1ccc(OCCNC(=O)CN2C(=O)NC3(CCCC3)C2=O)cc1`, the activation was 2.14%.
For `CC(Oc1ccc(F)cc1)C(=O)Nc1ccccc1C(=O)NC1CC1` (stereo not drawn), the activation was 6.2%.
`O=C(OCC(=O)N1CCCC1=O)c1cc(S(=O)(=O)N2CCOCC2)ccc1Cl` showed an activation of -4.42%.
Work on `CCN(c1cccc(C)c1)S(=O)(=O)c1ccc(-c2coc(C)n2)cc1` yielded an activation of -1.05%.
In the case of `CCCCn1c(N)c(N(CCC(C)C)C(=O)c2ccc(COc3ccccc3)o2)c(=O)[nH]c1=O`, the activation is reported as 7.06%.
With `CCOc1ccc(S(=O)(=O)N2CCN(C(=S)NCC3CCCO3)CC2)cc1` (stereo not drawn) the activation was -5.36%.
`COCCn1c(SCC(=O)N2CCCCCC2)nc2c(c1=O)SCC2` gave an activation of 2.01%.
For `CC(C)CC(=O)N/C(N)=N/c1nc2ccccc2s1`, the activation was 10.3%.
In the case of `CC(OC(=O)CNC(=O)c1ccco1)C(=O)Nc1ccc(Cl)cn1` (stereo not drawn), the activation is reported as 0.765%.
With `COc1cc(NC(=S)NCc2ccco2)c(OC)cc1Cl` the activation was 62.1% (active).
For `Cc1cc2nc3n(c2cc1C)CC1CC(C(=O)NCCC(C)C)N(C)C31` (stereo not drawn), the activation was 11.4%.
For `O=C(O)C(c1ccccc1)N1C(=O)/C(=C\c2ccc(-c3cccc(Cl)c3)o2)SC1=S` (stereo not drawn), the activation was -2.76%.
Work on `COc1ccc(/C=C(\C#N)C(=O)OCC(=O)N(C)C2CCS(=O)(=O)C2)cc1` (stereo not drawn) yielded an activation of -4.8%.
For `O=C(/C=C/c1ccc(OCc2c(F)cccc2Cl)cc1)N1CCOCC1`, the activation was 67.7% (active).
Work on `O=C(CCCN1C(=O)/C(=C\c2ccco2)SC1=S)Nc1cccc2ccccc12` yielded an activation of 14.2%.
Molecule `COCCCn1c(SCC(=O)Nc2oc(C)c3c(C)n[nH]c(=O)c23)nc2sc3c(c2c1=O)CCC3` has an activation of 0.458%.
In the case of `O=c1oc2ccccc2cc1-c1csc(Nc2ccc(O)cc2)n1`, the activation is reported as 125% (active).
Molecule `O=C(NCc1cccnc1)c1cc(S(=O)(=O)N2CCOCC2)c(Cl)cc1Cl` has an activation of -12.2%.
For `S=C(Nc1cccc(Cl)c1)Nc1ccc2c(c1)OCCO2`, the activation was 5.58%.
In the case of `COc1cc(NS(=O)(=O)c2ccc3ccccc3c2)c2ncccc2c1`, the activation is reported as -10.7%.
With `COc1ccc2[nH]cc(/C=C(/C#N)S(=O)(=O)c3ccccc3)c2c1` the activation was 0.918%.
With `COc1ccc2c(Cl)c(C(=O)NCc3ccco3)sc2c1` the activation was 59.8% (active).
In the case of `Nc1cc(N)nc(SCc2ccc(Cl)cc2)n1`, the activation is reported as -15.7%.
